Among the test systems are HCT-15 colon; HT29 colon; SNB-75 CNS; SNB-19 CNS; U251 CNS; PC-3 prostate; SK-MEL-5 melanoma; UACC-62 melanoma; LOX IMVI melanoma; SK-MEL-28 melanoma; SK-MEL-2 melanoma; EKVX NSCLC; SN12C renal; UO-31 renal; TK-10 renal; ACHN renal; CAKI-1 renal; A498 renal; CCRF-CEM leukemia; MOLT-4 leukemia.
Holding throughout (test): NCI-60 one-dose screen, 48 h (100 = growth as untreated, 0 = no growth, -100 = all killed)
Details in all cases: 10 µM unless noted

Compounds without any hit were thinned out: in the full panel of roughly 83,000, 20% have a hit.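 Treatment: one concentration, 48 hours, 96-well format. Scoring: percent growth, with anything below 10 considered active.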 Unmarked numbers belong to inactive results. The source made the active and inactive calls.

Regarding `O=C(COc1ccc(/C=C2\C(=O)Nc3ccc(Cl)cc32)cc1)Nc1ccc(Cl)cc1`, the growth was 42.1% with HCT-15 colon; 55.8% in the test with HT29 colon; 78.9% with SNB-75 CNS; 78.2% in the test with SNB-19 CNS; 5.92% (active) in the test on U251 CNS; 41.7% with PC-3 prostate. Further, the growth with SK-MEL-5 melanoma is 78%; in the test on UACC-62 melanoma, 27.8%; in the test with LOX IMVI melanoma it was 1.2% (active); in the test on SK-MEL-28 melanoma it was 78.6%; in the test with SK-MEL-2 melanoma it was 88.6%; in the test with EKVX NSCLC it was 74.9%. Also, the growth in the test with SN12C renal was 53%; with UO-31 renal, 50.8%; in the test with TK-10 renal it was 112%; in the test on ACHN renal, 33.3%; in the test on CAKI-1 renal, 34.8%; with A498 renal it was 72.4%. In addition, the growth in the test with CCRF-CEM leukemia is 47.2%; in the test with MOLT-4 leukemia it was 55.5%.

Regarding `Cc1ccc(CSC2=C(Cl)CN(c3ccc(Cl)cc3)C2=O)cc1`, the growth with HCT-15 colon was 99.2%; with HT29 colon, 116%; with SNB-75 CNS, 103%; with SNB-19 CNS it was 93.5%; in the test on U251 CNS it was 101%; in the test on PC-3 prostate it was 107%. The growth was 99.8% in the test on SK-MEL-5 melanoma; 94.7% in the test on UACC-62 melanoma; 33.9% with LOX IMVI melanoma; 104% in the test on SK-MEL-28 melanoma; 104% in the test with SK-MEL-2 melanoma; 104% in the test with EKVX NSCLC. The growth was 104% in the test on SN12C renal; 78.6% with UO-31 renal; 115% in the test with TK-10 renal; 107% in the test with ACHN renal; 94.5% in the test with CAKI-1 renal; 113% in the test with A498 renal. The results for the growth in the test on CCRF-CEM leukemia and in the test with MOLT-4 leukemia were 106% and 110%, respectively.

As for `Cc1cc2nc3c4cc(C#N)ccc4n(CCN(C)C)c3nc2cc1C`, the growth was 2.02% (active) with HCT-15 colon; -44.3% (active) in the test with HT29 colon; -8.73% (active) with SNB-75 CNS; 5.67% (active) with SNB-19 CNS; 2.73% (active) in the test with U251 CNS; 4.69% (active) in the test on PC-3 prostate. Also, the growth was -89.5% (active) in the test on SK-MEL-5 melanoma; -60.6% (active) in the test on UACC-62 melanoma; -55.5% (active) in the test on LOX IMVI melanoma; -50.1% (active) with SK-MEL-28 melanoma; -86.7% (active) in the test on SK-MEL-2 melanoma; -7.83% (active) with EKVX NSCLC. Also, the growth in the test on SN12C renal was 2.81% (active); in the test with UO-31 renal, -27.9% (active); in the test on TK-10 renal it was -2.16% (active); in the test on ACHN renal, -13.7% (active); with CAKI-1 renal it was -27.3% (active); in the test with A498 renal, -44% (active). For the same compound, the growth was 3.32% (active) with CCRF-CEM leukemia and 3.23% (active) with MOLT-4 leukemia.

For the compound `Cn1cc(-c2cc3ncnc(Nc4ccc(NC(=O)Nc5cc(C(C)(C)C)on5)cc4)c3s2)cn1`, the growth is 27.9% with HCT-15 colon; 16.7% with HT29 colon; 6.15% (active) in the test with SNB-75 CNS; 56.4% in the test on SNB-19 CNS; 37.9% in the test with U251 CNS; 28.5% in the test on PC-3 prostate. Also, the growth in the test with SK-MEL-5 melanoma was 20.8%; in the test on UACC-62 melanoma, 22.2%; with LOX IMVI melanoma it was 6.08% (active); with SK-MEL-28 melanoma, 15%; in the test with SK-MEL-2 melanoma it was -9.06% (active); with EKVX NSCLC, 48.2%. Moreover, the growth is 18.8% with SN12C renal; 41.7% in the test with UO-31 renal; 62.5% with TK-10 renal; 27.1% in the test with ACHN renal; 14.5% with CAKI-1 renal; 16.4% in the test on A498 renal. Moreover, the growth in the test on CCRF-CEM leukemia was 22.2%; in the test on MOLT-4 leukemia it was 14.3%.

Consider `CC1(C)CC[C@]23CC[C@]4(C)[C@H](CC[C@@H]5[C@@]6(C)CC[C@H](N)C(C)(C)[C@@H]6CC[C@]54C)[C@H]2[C@H]1OC3`, for which the growth in the test with HCT-15 colon was -52.2% (active); with HT29 colon, 20.2%; in the test on SNB-75 CNS, 99.5%; in the test on SNB-19 CNS, 47.3%; in the test with U251 CNS, -47.9% (active); in the test with PC-3 prostate it was 69.6%. The growth in the test with SK-MEL-5 melanoma was 87.7%; with UACC-62 melanoma, 94.6%; in the test with LOX IMVI melanoma it was -74.2% (active); in the test with SK-MEL-28 melanoma, 103%; in the test on SK-MEL-2 melanoma, 108%; in the test with EKVX NSCLC, 63.1%. Further, the growth was 79.1% in the test on SN12C renal; 82.7% in the test with UO-31 renal; 135% in the test on TK-10 renal; 36.5% in the test on ACHN renal; 1.94% (active) in the test with CAKI-1 renal; 108% in the test on A498 renal. The results for the growth in the test with CCRF-CEM leukemia and in the test with MOLT-4 leukemia were -5.4% (active) and -13.3% (active), respectively.

Turning to `CNC(=O)c1cc(N2CCc3cc(NC(=O)Nc4ccc(N5CCN(C)CC5)c(C(F)(F)F)c4)ccc32)ccn1`, the growth with HCT-15 colon is 29.1%; in the test with HT29 colon, 21.8%; in the test on SNB-75 CNS, 75.1%; with SNB-19 CNS, 81.5%; in the test with U251 CNS, 52.7%; in the test on PC-3 prostate, 59.7%. In addition, the growth in the test with SK-MEL-5 melanoma is 85.8%; in the test on UACC-62 melanoma, 104%; in the test with LOX IMVI melanoma, -77.5% (active); in the test on SK-MEL-28 melanoma, 7.33% (active); in the test with SK-MEL-2 melanoma it was 99.4%; in the test on EKVX NSCLC, 82.3%. In addition, the growth is 100% with SN12C renal; 88.7% in the test on UO-31 renal; 134% in the test on TK-10 renal; 85.6% in the test on ACHN renal; 79.9% with CAKI-1 renal; 76.9% with A498 renal. Further, the values for the growth with CCRF-CEM leukemia and in the test on MOLT-4 leukemia were 5.44% (active) and 17.3%, respectively.

With `C(=N\Nc1nc(N/N=C/c2ccc3c(c2)OCO3)nc(N2CCCCC2)n1)/c1ccc2c(c1)OCO2`, the growth in the test with HCT-15 colon is 33.8%; with HT29 colon it was 38.2%; with SNB-75 CNS, 113%; with SNB-19 CNS, 80.3%; in the test with U251 CNS, 81.4%; in the test on PC-3 prostate, 73.6%. In addition, the growth in the test with SK-MEL-5 melanoma was 96.8%; in the test on UACC-62 melanoma, 102%; with LOX IMVI melanoma, 47.9%; in the test with SK-MEL-28 melanoma, 109%; in the test on SK-MEL-2 melanoma, 103%; with EKVX NSCLC, 93.7%. The growth is 79.7% in the test on SN12C renal; 74.4% in the test on UO-31 renal; 121% with TK-10 renal; 94.9% with ACHN renal; 98.9% with CAKI-1 renal; 51.7% in the test on A498 renal. Further, the growth is 20.4% in the test with CCRF-CEM leukemia and 56.3% in the test on MOLT-4 leukemia.

The values are drawn from PubChem BioAssay (NCI).
